Measured values published in PubChem BioAssay (EPA / NIEHS).
Results filed as inconclusive are left out. Activity calls are given as the source filed them. Rule for the calls, unless noted: active = hit-call score of the fitted dose curve at least 0.9, where 1 is the maximum; inactive = score below 0.9.

What was measured:
[1] = ACEA_ER_80hr: ACEA Biosciences xCELLigence Real-Time Cell Analysis on Estrogen Receptor Agonism for Proliferation (AID 2282667; active = hit-call score of the fitted dose curve at least 0.9, where 1 is the maximum); conditions: T47D proliferation, impedance (xCELLigence), 80 h
Method in brief: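 Real-time electrical impedance tracked growth of the human breast line T47D, with the 80 h post-dosing value used. Dosing spanned eight 1:4 steps down from a 100 uM final top concentration, run in duplicate.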

[2] = ATG_CRE_CIS: Attagene CIS-FACTORIAL HepG2 Assay for human cAMP Responsive Element (CRE) binding protein 3 (AID 2282926); conditions: HepG2 CRE cis-reporter, Attagene multiplexed mRNA; actives raise or lower the signal
Method in brief: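 Assay format: transient reporter transfection of HepG2, 24 h treatment, total RNA isolation with DNase I step. Reporter abundance read by fluorescence after PCR and capillary separation; DMSO-normalised gain or loss fitting.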

[3] = target: CCAAT/enhancer-binding protein beta (Homo sapiens) (UniProt P17676); test: ATG_C_EBP_CIS: Attagene CIS-FACTORIAL HepG2 Assay for human CCAAT/Enhancer Binding Protein (C/EBP) beta (AID 2282927); conditions: HepG2 Attagene cis-factorial transcription factor reporter; actives raise or lower the signal
Sequence of CCAAT/enhancer-binding protein beta (Homo sapiens) (P17676 whole entry, looked up): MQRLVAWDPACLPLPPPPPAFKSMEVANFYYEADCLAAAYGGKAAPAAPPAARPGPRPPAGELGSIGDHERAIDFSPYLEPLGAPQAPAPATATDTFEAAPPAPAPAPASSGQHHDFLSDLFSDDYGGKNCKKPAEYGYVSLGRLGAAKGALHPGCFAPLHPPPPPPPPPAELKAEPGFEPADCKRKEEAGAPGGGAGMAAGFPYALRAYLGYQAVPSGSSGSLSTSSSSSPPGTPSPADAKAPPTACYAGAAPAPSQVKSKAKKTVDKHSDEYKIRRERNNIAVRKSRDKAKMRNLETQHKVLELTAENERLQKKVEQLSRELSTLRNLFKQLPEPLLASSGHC
Method in brief: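 Following a 24 h incubation with test chemical, transfected HepG2 cells yielded RNA whose reporter transcripts were quantified by RT-PCR and fluorescent capillary electrophoresis, with DMSO serving as baseline for bidirectional fitting.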

[4] = ATG_CMV_CIS: Attagene CIS-FACTORIAL HepG2 Assay for human CMV (Internal Marker) (AID 2282928); conditions: HepG2 CMV promoter reporter, transcription factor profiling; actives raise or lower the signal;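 note: endpoint acts as a background internal control marker rather than a target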
Method in brief: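 Readout: fluorescent reporter cDNA fragments separated by capillary electrophoresis after RT-PCR and HpaI cut. Cells: HepG2 carrying transfected cis-promoter reporter constructs, dosed 24 h. Endpoint serves as background internal-marker control, fit bidirectionally versus DMSO.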

[5] = ATG_DR4_LXR_CIS: Attagene CIS-FACTORIAL HepG2 Assay for human Liver X Receptor (LXR), DR4 submotif (AID 2282929); conditions: HepG2 Attagene DR4 cis-reporter, mRNA transcription; actives raise or lower the signal
Method in brief: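 Cells were transfected with multiple reporter transcription units, exposed to chemicals for 24 hours, then lysed for RNA. Reporter mRNA induction was measured by RT-PCR with capillary electrophoresis detection and fitted in both directions relative to DMSO.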

[6] = target: Aryl hydrocarbon receptor (Homo sapiens) (UniProt P35869); test: ATG_Ahr_CIS: Attagene CIS-FACTORIAL HepG2 Assay for human Aryl Hydrocarbon Receptor (Ahr) (AID 2282930); conditions: HepG2 AhR cis-factorial reporter transcription; actives raise or lower the signal
Sequence of Aryl hydrocarbon receptor (Homo sapiens) (P35869 whole entry, looked up): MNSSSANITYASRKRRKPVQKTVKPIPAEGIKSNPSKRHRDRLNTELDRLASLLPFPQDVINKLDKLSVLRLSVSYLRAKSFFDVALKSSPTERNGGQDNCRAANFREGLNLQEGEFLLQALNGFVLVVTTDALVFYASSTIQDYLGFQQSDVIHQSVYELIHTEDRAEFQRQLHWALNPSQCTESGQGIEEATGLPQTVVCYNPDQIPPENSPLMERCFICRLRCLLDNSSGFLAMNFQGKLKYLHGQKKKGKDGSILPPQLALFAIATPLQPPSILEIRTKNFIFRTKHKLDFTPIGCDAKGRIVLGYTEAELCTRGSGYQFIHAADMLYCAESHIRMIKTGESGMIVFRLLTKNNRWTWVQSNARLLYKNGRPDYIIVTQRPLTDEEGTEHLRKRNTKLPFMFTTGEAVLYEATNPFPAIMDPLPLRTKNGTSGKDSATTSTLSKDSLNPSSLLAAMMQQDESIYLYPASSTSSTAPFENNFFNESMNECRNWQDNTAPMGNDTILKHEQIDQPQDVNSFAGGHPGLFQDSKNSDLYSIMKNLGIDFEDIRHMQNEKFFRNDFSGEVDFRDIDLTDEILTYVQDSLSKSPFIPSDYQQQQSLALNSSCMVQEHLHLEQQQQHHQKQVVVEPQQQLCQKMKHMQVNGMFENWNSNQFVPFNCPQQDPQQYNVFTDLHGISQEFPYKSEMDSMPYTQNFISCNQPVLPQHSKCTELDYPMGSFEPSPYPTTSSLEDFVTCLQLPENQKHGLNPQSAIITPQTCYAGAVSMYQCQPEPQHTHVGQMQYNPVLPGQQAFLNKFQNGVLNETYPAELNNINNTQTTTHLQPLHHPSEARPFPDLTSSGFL
Method in brief: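 Values derive from bidirectional fitting against DMSO negative control. Underlying signal: cis-element reporter mRNA in transiently transfected HepG2, harvested 24 h post-dose and measured by RT-PCR plus capillary electrophoresis.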

[7] = ATG_AP_1_CIS: Attagene CIS-FACTORIAL HepG2 Assay for human Activator Protein 1 (AP-1) (AID 2282931); conditions: HepG2 Attagene cis-factorial AP-1 reporter mRNA; actives raise or lower the signal
Method in brief: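 Endogenous transcription-factor activity in human HepG2 liver cells is read through a cis-promoter reporter transcript, sampled 24 h after dosing. Detection uses RT-PCR with capillary electrophoresis; values come from bidirectional fitting relative to DMSO.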

[8] = ATG_AP_2_CIS: Attagene CIS-FACTORIAL HepG2 Assay for human Activator Protein 2 (AP-2) (AID 2282932); conditions: HepG2 AP-2 cis-reporter, Attagene transcription factor profiling; actives raise or lower the signal
Method in brief: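 Cells (HepG2) transfected with promoter-driven reporter constructs, treated 24 h. Total RNA reverse-transcribed, reporter cDNA PCR-amplified, FAM-labelled by primer extension, digested, resolved by capillary electrophoresis. Activity fitted both directions versus DMSO.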

[9] = ATG_BRE_CIS: Attagene CIS-FACTORIAL HepG2 Assay for human Bone Morphogenetic Protein (BMP) Response Element (BRE) (AID 2282933); conditions: HepG2 BMP response element reporter, Attagene transcription factor profiling; actives raise or lower the signal
Method in brief: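 After a 24 h chemical treatment, transiently transfected HepG2 cells were lysed for RNA; reporter transcripts were quantified by fluorescent RT-PCR and capillary electrophoresis, normalised to DMSO.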

[10] = target: Retinoic acid receptor alpha (Homo sapiens) (UniProt P10276); test: ATG_DR5_RAR_CIS: Attagene CIS-FACTORIAL HepG2 Assay for human Retinoic Acid Receptor Alpha (RARE), DR5 submotif (AID 2282934); conditions: HepG2 Attagene cis-factorial RARE DR5 reporter, mRNA; actives raise or lower the signal
Sequence of Retinoic acid receptor alpha (Homo sapiens) (P10276 whole entry, looked up): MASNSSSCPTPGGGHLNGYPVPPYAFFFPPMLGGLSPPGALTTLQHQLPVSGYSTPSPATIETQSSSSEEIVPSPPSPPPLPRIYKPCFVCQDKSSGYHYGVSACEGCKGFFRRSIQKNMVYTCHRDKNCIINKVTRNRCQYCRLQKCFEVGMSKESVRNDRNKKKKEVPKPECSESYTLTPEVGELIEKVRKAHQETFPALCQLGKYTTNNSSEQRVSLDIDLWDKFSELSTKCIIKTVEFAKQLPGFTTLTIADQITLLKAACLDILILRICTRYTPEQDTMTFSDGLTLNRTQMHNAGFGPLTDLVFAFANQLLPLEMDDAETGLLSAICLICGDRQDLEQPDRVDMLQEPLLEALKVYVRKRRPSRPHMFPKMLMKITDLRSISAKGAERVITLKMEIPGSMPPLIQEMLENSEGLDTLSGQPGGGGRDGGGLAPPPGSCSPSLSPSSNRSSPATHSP
Method in brief: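 Endpoint fitted in both directions relative to DMSO as negative control. It reflects DR5 cis-element reporter mRNA induction in transiently transfected HepG2 cells, measured 24 h after dosing through RT-PCR and fluorescent capillary electrophoresis.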

[11] = target: Transcription factor E2F1 (Homo sapiens) (UniProt Q01094); test: ATG_E2F_CIS: Attagene CIS-FACTORIAL HepG2 Assay for human E2F Transcription Factor 1 (AID 2282935); conditions: HepG2 Attagene cis-reporter, E2F reporter RNA transcripts; actives raise or lower the signal
Sequence of Transcription factor E2F1 (Homo sapiens) (Q01094 whole entry, looked up): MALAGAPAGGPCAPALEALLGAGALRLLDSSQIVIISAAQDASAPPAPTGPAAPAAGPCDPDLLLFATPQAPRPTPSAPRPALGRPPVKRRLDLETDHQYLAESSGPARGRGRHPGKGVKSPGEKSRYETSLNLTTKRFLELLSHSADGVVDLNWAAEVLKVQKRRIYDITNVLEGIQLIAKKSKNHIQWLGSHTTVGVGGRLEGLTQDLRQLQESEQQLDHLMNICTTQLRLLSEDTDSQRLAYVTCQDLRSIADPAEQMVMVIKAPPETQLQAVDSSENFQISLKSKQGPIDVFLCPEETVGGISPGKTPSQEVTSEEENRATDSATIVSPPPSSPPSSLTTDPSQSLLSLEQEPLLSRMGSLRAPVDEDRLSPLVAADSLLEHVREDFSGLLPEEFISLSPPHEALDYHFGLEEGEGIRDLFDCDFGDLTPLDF
Method in brief: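 First, HepG2 cells were transfected with reporter transcription units. Next, they were dosed for 24 h. Then RNA was isolated, converted to cDNA, PCR-amplified, FAM-labeled, HpaI-digested and analyzed by capillary electrophoresis.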

[12] = ATG_E_Box_CIS: Attagene CIS-FACTORIAL HepG2 Assay for human Enhancer Box (E-box) (AID 2282936); conditions: HepG2 E-box cis-reporter transcription, actives raise or lower the signal
Method in brief: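 Endogenous transcription factor activity was sensed in human HepG2 liver cells through transfected cis-promoter reporter units. After 24 h of dosing, total RNA was reverse-transcribed and reporter cDNA resolved by capillary electrophoresis.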

[13] = ATG_M_61_CIS: Attagene CIS-FACTORIAL HepG2 Assay for M61 Transcription Factor (Internal Marker) (AID 2282937); conditions: HepG2 Attagene CIS-FACTORIAL M61 internal marker reporter; actives raise or lower the signal
Method in brief: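 Cells were transfected with reporter units under cis-regulatory promoters, treated with chemicals for 24 h, then lysed for RNA. Reporter transcripts were quantified by RT-PCR and capillary electrophoresis, and activity was fitted bidirectionally against DMSO.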

[14] = ATG_EGR_CIS: Attagene CIS-FACTORIAL HepG2 Assay for human Early Growth Response 1 (EGR1) (AID 2282938); conditions: HepG2 Attagene CIS-FACTORIAL EGR reporter mRNA; actives raise or lower the signal
Method in brief: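 Endogenous TF activity in HepG2 liver cells was gauged through cis-promoter reporter constructs transiently transfected. After 24 h dosing, reporter mRNA was quantified by RT-PCR and capillary electrophoresis, and curves fitted in both directions versus DMSO.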

[15] = ATG_M_19_CIS: Attagene CIS-FACTORIAL HepG2 Assay for M19 Transcription Factor (Internal Marker) (AID 2282939); conditions: HepG2 Attagene CIS-FACTORIAL M19 internal marker reporter; actives raise or lower the signal
Method in brief: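 In this multiplexed cell assay, transiently transfected HepG2 reporter units report endogenous transcription-factor activity; after 24 hours of treatment, labelled reporter cDNA fragments are quantified by capillary electrophoresis and fitted bidirectionally against DMSO.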

[16] = ATG_ERE_CIS: Attagene CIS-FACTORIAL HepG2 Assay for Estrogen Response Element (ERE) (AID 2282940); conditions: HepG2 ERE cis-reporter, Attagene RNA transcript; actives raise or lower the signal
Method in brief: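 Measuring endogenous transcription factor output, the assay doses transfected HepG2 cells for 24 hours and quantifies reporter transcripts by fluorescent RT-PCR and capillary electrophoresis, with DMSO as baseline.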

[17] = target: Hepatocyte nuclear factor 3-beta (Homo sapiens) (UniProt Q9Y261); test: ATG_FoxA2_CIS: Attagene CIS-FACTORIAL HepG2 Assay for human Forkhead box A2 (FOXA2) (AID 2282942); conditions: HepG2 cis-reporter transcription factor activity, 24 h; actives raise or lower the signal
Sequence of Hepatocyte nuclear factor 3-beta (Homo sapiens) (Q9Y261 whole entry, looked up): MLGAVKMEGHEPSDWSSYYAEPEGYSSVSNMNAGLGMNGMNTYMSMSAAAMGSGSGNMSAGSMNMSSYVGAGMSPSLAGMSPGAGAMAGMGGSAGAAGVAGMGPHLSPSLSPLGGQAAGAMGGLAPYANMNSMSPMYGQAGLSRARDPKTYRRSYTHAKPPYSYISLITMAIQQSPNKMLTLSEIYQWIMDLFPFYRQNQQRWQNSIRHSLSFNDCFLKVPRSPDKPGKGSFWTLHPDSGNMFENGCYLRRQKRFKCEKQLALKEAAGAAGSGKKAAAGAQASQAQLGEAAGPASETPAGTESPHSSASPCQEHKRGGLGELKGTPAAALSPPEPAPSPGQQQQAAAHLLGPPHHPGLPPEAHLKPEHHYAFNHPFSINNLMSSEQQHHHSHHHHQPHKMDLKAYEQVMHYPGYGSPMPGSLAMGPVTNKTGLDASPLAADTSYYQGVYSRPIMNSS
Method in brief: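 Endogenous transcription factor activity was read in HepG2 cells carrying transiently transfected cis-promoter reporter units. After 24 h dosing, reporter mRNA was quantified by RT-PCR and capillary electrophoresis, and values fitted bidirectionally versus DMSO.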

[18] = ATG_FoxO_CIS: Attagene CIS-FACTORIAL HepG2 Assay for human Forkhead box O (FoxO) (AID 2282943); conditions: HepG2 Attagene cis-reporter, FoxO element, mRNA; actives raise or lower the signal
Method in brief: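 Values reflect reporter mRNA induction or loss in HepG2 cells 24 h post-dosing, fitted bidirectionally with DMSO as negative control and baseline. Detection used RT-PCR and fluorescence capillary electrophoresis.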

[19] = ATG_GATA_CIS: Attagene CIS-FACTORIAL HepG2 Assay for human GATA Binding Protein (AID 2282944); conditions: HepG2 GATA cis-element reporter, Attagene multiplex mRNA; actives raise or lower the signal
Method in brief: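 Measures endogenous transcription factor-driven reporter mRNA in HepG2 cells transiently carrying cis-regulated constructs. 24 h dosing; RNA via oligo(dT) reverse transcription, PCR, HpaI digestion, capillary electrophoresis; fitted relative to DMSO.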

Measured: AC50

CCCCNc1ccccc1
inactive: all assays above

FC(F)(F)C(F)(F)C(F)(F)C(F)(F)C(F)(F)C(F)(F)CC1CO1 (stereo unspecified)
inactive: all assays above

c1ccc(B(c2ccccc2)c2ccccc2)cc1
active: [1] 7.09 µM | [4] 71 µM | [5] 34.2 µM | [6] 32.8 µM | [12] 160 µM | [16] 9.96 µM
inactive: all other assays above

CN(C)Cc1ccccc1O
active: [1] 4.58 µM
inactive: all other assays above

CCc1ccc(C(c2ccc(CC)cc2)C(Cl)Cl)cc1
active: [4] 100 µM | [5] 51 µM | [7] 66.5 µM | [16] 40.1 µM
inactive: all other assays above

Cc1cc(C)cc(O)c1
inactive: all assays above

O=C(O)C(F)(OC(F)(F)C(F)(OC(F)(F)C(F)(F)C(F)(F)F)C(F)(F)F)C(F)(F)F (stereo unspecified)
inactive: all assays above

FC1CC(F)(F)C(F)(F)C1(F)F (stereo unspecified)
inactive: all assays above

CCCCCCS
inactive: all assays above

CCCCCCCOC(=O)c1ccccc1C(=O)OCCCCCCC
inactive: all assays above

FC(F)(F)C(F)(F)C(F)(F)CI
inactive: all assays above

O=C(O)C(F)(F)C(F)(F)C(F)(F)C(F)(F)C(F)(F)C(F)(F)C(F)(F)C(F)(F)C(F)(F)C(F)(F)C(F)(F)C(F)(F)C(F)(F)F
active: [7] 42.8 µM
inactive: all other assays above

Cc1ccc(S(=O)(=O)OCC(F)(F)C(F)(F)C(F)(F)C(F)(F)C(F)(F)C(F)F)cc1
inactive: all assays above

OCC(F)(F)C(F)(F)C(F)(F)C(F)(F)C(F)(F)C(F)(F)F
active: [3] 204 µM | [11] 234 µM | [12] 150 µM | [14] 248 µM
inactive: all other assays above
